A short description of the test: COS7 lysate on small-molecule microarray, probe aHis, 635 nm (AID 1123).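 Also: z-score combines 667nm fluorescence intensity with signal-to-noise per printed compound spot.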 The note with it: COS7 cell lysate, fluorescence, higher = more signal.
`CC[C@H]1C2=C3C(CC[C@H]4C(OCc5ccc(F)cc5C(F)(F)F)OC[C@](C)([C@@H]34)N(C(=O)OC(C)(C)C)C2)C(COC)C1COC` (some centres not stated) had a composite z-score of 1.1.
For `CC(C)N1C(=O)C[C@@](C(=O)NCCCN(C)C)(c2ccc([N+](=O)[O-])cc2)[C@H]1c1ccc(CO)cc1`, the composite z-score was -0.185.
`NC(=O)NCC#Cc1ccc2c(c1)[C@]1(C(=O)N2)[C@H](C(=O)NC[C@H](O)c2ccccc2)[C@H]2C(=O)O[C@H](c3ccccc3)[C@H](c3ccccc3)N2[C@@H]1c1ccc(OCCO)cc1` returned a composite z-score of 0.791.
Consider `Cc1ccccc1C(O)C1C=CC2C(=O)N(C)C(=O)C2N1N(c1ccccc1)c1ccccc1` (configuration not stated), for which the composite z-score was -0.266.
Take `C=CCC(OC(C)=O)[C@@H]1[C@@H](N(Cc2cc3ccccc3o2)C(=O)c2ccc(C)cc2)c2cc(OCCCO)ccc2N1C(=O)Cc1ccc(OC)cc1` (some centres not stated): the composite z-score was found to be 0.59.
`COC(=O)C1=CC(CCCO)=CC(C2CC2)N(C)C=C1C(=O)OC` (configuration not stated) yielded a composite z-score of 1.09.
In turn, `COc1cc2c(cc1OC)CN(C(=O)[C@@H]1[C@H]3C(=O)O[C@H](c4ccccc4)[C@H](c4ccccc4)N3[C@H](c3ccc(OCCO)cc3)[C@@]13C(=O)Nc1ccc(C#CC4(O)CCCCCC4)cc13)CC2` registered a composite z-score of 2.03.
Regarding `COc1cc(OC)c(C(O)C2C=CC3C(=O)N(c4ccccc4)C(=O)C3N2Nc2ccccc2)cc1Br` (configuration not stated), the composite z-score is 1.33.
The result for `COc1ccc([Si](C)(C)[C@@H]2[C@@H](CC(=O)N(CCO)Cc3ccccc3)O[C@]3(C(=O)N(Cc4cccc(N5C(=O)c6cccc7cccc5c67)c4)c4ccccc43)[C@H]2C)cc1` reads 0.135; that for `COC(=O)c1c2oc(c1C(=O)OC)C(=O)N(C)Cc1cn(nn1)C[C@H](Cc1ccccc1)NC(=O)N[C@H](CO)CC2`, -0.69.
Consider `O=C(CS)NCCCCCCNC(=O)[C@H]1C[C@H]2C(=O)N[C@@H](Cc3ccccc3)C(=O)N2[C@H]1c1ccc(O)cc1`, for which the composite z-score was determined as 2.18.
In turn, `O=C1C2C=CC(C(O)c3ccccc3)N(Nc3ccccc3F)C2C(=O)N1c1ccccc1` (configuration not stated) registered a composite z-score of 0.737.
Molecule `CC(C)(C)N1CC=CC23O[C@@H]4C=CCOC(=O)[C@@H]4[C@H]2C(=O)N(CCCCCCO)[C@@H]3C1=O` (some centres not stated) yielded a composite z-score of -0.112.
Molecule `CCCCO[C@H]1C[C@H]2C(I)=C[C@@H]1C(=O)[C@]21CO1` had a composite z-score of -0.196.
The result for `C=CCOC(=O)[C@H]1[C@@H]2C(=O)O[C@@H](c3ccccc3)[C@@H](c3ccccc3)N2[C@@H](c2ccc(OCCOC(=O)[C@@H]3C[C@@H]4C(=O)N5CCC[C@H]5C(=O)N4[C@@H]3c3ccc(O)cc3)cc2)[C@]12C(=O)Nc1ccc(I)cc12` reads 0.897.
`C=CCOC(=O)[C@H]1[C@@H]2C(=O)O[C@@H](c3ccccc3)[C@@H](c3ccccc3)N2[C@@H](c2ccc(OCCOC(=O)[C@H]3C[C@H]4C(=O)N[C@@H](CCCCNC(C)=O)C(=O)N4[C@H]3c3ccc(O)cc3)cc2)[C@]12C(=O)Nc1ccccc12` had a composite z-score of 1.19.
The molecule `CCOc1cc(C(O)C2C=CC3C(=O)N(C)C(=O)C3N2Nc2ccccc2)ccc1O` (configuration not stated) yielded a composite z-score of 1.28.
Regarding `C#CCN([C@@H](Cc1ccc(O)cc1)C(=O)OC)[C@@H](/C=C/C1CC1)[C@H](O)Cc1ccccc1`, the composite z-score is 0.071.
Molecule `O=c1n(-c2ccccc2)c(=O)n2n1CC(COc1ccccc1)=C([C@H](O)CCc1ccccc1)[C@@H]2CO` had a composite z-score of 0.277.
`CC(=O)NCCCC[C@@H]1NC(=O)[C@H]2C[C@@H](C(=O)NCCCC[N+](C)(C)C)[C@@H](c3cccc(OCCO)c3)N2C1=O`: the composite z-score came to 1.75.
On to `CN1C(=O)C2C=CC(C(O)c3ccccn3)N(N(c3ccccc3)c3ccccc3)C2C1=O` (configuration not stated), for which the composite z-score is -0.123.
Consider `C[N+](C)(C)CCCCCCNC(=O)[C@H]1C[C@H]2C(=O)NCC(=O)N2[C@H]1c1ccc(O)cc1`, for which the composite z-score was 1.21.
`CCCC[C@@H]1C[C@H]1[C@@H](NC(=O)c1cccs1)c1ccc(C(F)(F)F)cc1` yielded a composite z-score of -0.559.
`COc1ccc(CCN2C(=O)[C@@]3(Cc4ccccc42)c2ccccc2C(=O)N(Cc2ccccc2OC)[C@H]3c2ccc(CO)cc2)cc1` came in with a composite z-score of 0.215.
Consider `C[C@@H]1NC(=O)[C@@]23C(=O)N[C@@H](Cc4ccccc4)C2[C@H](C)[C@@]2(C)O[C@H]2C3/C=C/C/C=C\CNC(=O)[C@@H]2CCCN2C1=O` (some centres not stated), for which the composite z-score was -0.0175.
`C=C(/C(=C/C[C@H](OC(C)=O)c1cccc(OCCO)c1)c1cnc2ccccc2c1)C(C)C` had a composite z-score of 0.276.
Turning to `[N-]=[N+]=NCc1ccccc1[C@H]1OC(c2ccc(OCCCO)cc2)=N[C@@]1(CCS(=O)(=O)c1ccccc1)C(=O)NCC(O)CO` (some centres not stated), the composite z-score stood at 3.48.

The values are drawn from PubChem BioAssay.
